Assay results reported in PubChem BioAssay (Tox21).
Inconclusive results are not listed. A call without a number means that no potency is given here. Active and inactive are the calls of the source. Calls come from the whole dose curve.

Assay: qHTS assay to identify small molecule agonists of the endoplasmic reticulum stress response signaling pathway - cell viability counter screen (AID 1159517); note: nearly all actives have a fitted effect of over 50% in size
Settings: ESRE-bla HeLa viability, CellTiter-Glo luminescence, 5 h; series mostly up to 61 µM
Text: U.S. Tox21 Program National Center for Advancing Translational Sciences [NCATS] NIH Chemical Genomics Center [NCGC] U.S. Environmental Protection Agency [EPA] National Institutes of Environmental Health Sciences [NIEHS] National Toxicology Program [NTP] U.S. Food and Drug Administration [FDA] Tox21 Assay Overview: Endoplasmic Reticulum (ER) plays an important role in cellular signaling, protein folding/maturation, stress response, lipid biosynthesis, calcium storage and release etc. Under stress conditions, proteins in ER misfold or unfold, and leading to the expression of ER stress responsive genes. ER stress has been associated with a variety of pathophysiological conditions such as cancer, inflammation, neurodegenerative diseases, diabetes, ischemic heart disease etc. To identify the compounds that induce ER stress response, an ER stress reporter cell line, CellSensor ESRE-bla HeLa (Life Technologies, Carlsbad, CA) containing a beta-lactamase reporter gene under control of the Endoplasmic reticulum Stress Response Element (ESRE) was used to screen Tox21 10K compound library. The cytotoxicity of the Tox21 compound library against the ESRE-bla HeLa cell line was tested in parallel by measuring cell viability using the CellTiter-Glo assay in the same wells.
Tox21 Assay Protocol Summary: ESRE-bla HeLa cells were dispensed at 1,500 cells/6 uL of assay medium per well into black wall/clear-bottom 1536-well plates using a Multidrop Combi (ThermoFisher Scientific, Waltham, MA) dispenser. After the assay plates were incubated at 37 C and 5% CO2 for an overnight, 23 nL of compounds dissolved in DMSO, positive controls or DMSO only was transferred to the assay plate by a Pintool station (Kalypsys, San Diego, CA). The assay plates were incubated at 37 C and 5% CO2 for 5 hr. One uL of LiveBLAzer B/G FRET substrate (Life Technologies) was added using a FRD (Flying Reagent Dispenser, Aurora Discovery, San Diego, CA) and the plates were incubated at room temperature for 2 hr. Fluorescence intensity (405 nm excitation, 460 nm and 530 nm emissions) was measured using an Envision plate reader (PerkinElmer, Shelton, CT). For cytotoxicity, 4 ul/well of CellTiter-Glo reagent was added into the assay plates using an FRD. After 30 min incubation at room temperature, the luminescence intensity was measured using a ViewLux plate reader (PerkinElmer).

| SMILES | Potency |
| --- | --- |
| CCCCCCCCC(=O)Cl | inactive |
| CC(C)C[C@H](NC(=O)CNC(=O)[C@H](Cc1ccc(O)cc1)NC(=O)[C@H](CO)NC(=O)[C@H](Cc1c[nH]c2ccccc12)NC(=O)[C@H](Cc1cnc[nH]1)NC(=O)[C@@H]1CCC(=O)N1)C(=O)N[C@@H](CCCN=C(N)N)C(=O)N1CCC[C@H]1C(=O)NCC(N)=O (stereo in doubt) | inactive |
| c1ccc2nccnc2c1 | inactive |
| CCCCOCCOC(=O)COc1nc(Cl)c(Cl)cc1Cl | inactive |
| CC1=C(C(=O)O)N2C(=O)[C@@H](NC(=O)[C@H](N)c3ccc(O)cc3)[C@H]2SC1 | inactive |
| CCC(C)(CCC(C)C)C(=O)O (stereo not given) | inactive |
| Cc1ccccc1C(=O)Nc1ccc(C(=O)N2CCCC(N(C)C)c3ccccc32)cc1 (stereo not given) | inactive |
| CC(C)=O | inactive |
| O=C(O)c1ccc(Cl)cc1Cl | inactive |
| CCOc1cc([N+](=O)[O-])c(OCC)cc1N1CCOCC1 | inactive |
| CCN(C)C(=O)Oc1cccc([C@H](C)N(C)C)c1 | inactive |
| CC(C)CC(=O)O | inactive |
| CC[C@H](C)C(=O)O[C@H]1C[C@H](O)C=C2C=C[C@H](C)[C@H](CC[C@@H](O)C[C@@H](O)CC(=O)O)[C@H]21 | inactive |
| CC1(CO)CN(c2ccccc2)NC1=O (stereo not given) | inactive |
| COc1ccc2c(c1OC)C(=O)O[C@@H]2[C@H]1c2c(cc3c(c2OC)OCO3)CCN1C | inactive |
| C[C@@H](Oc1ccc(CNC(=O)c2cccnc2Oc2ccc3c(c2)OCO3)c(F)c1)C(=O)O | inactive |
| CCOC(=O)c1ccc(OC(=O)CCCCCN=C(N)N)cc1 | inactive |
| O=S(=O)(O)CCN1CCN(CCO)CC1 | inactive |
| COc1ccc(S(=O)(=O)N2c3ccc(Cl)cc3[C@@](O)(c3ccccc3Cl)[C@H]2C(=O)N2CCC[C@@H]2C(N)=O)cc1OC | inactive |
| CCCCCCCCSCC | inactive |

| SMILES | Potency |
| --- | --- |
| C=C(C)C1CCC(C)(O)CC1 (stereo not given) | inactive |
| CN(C)CCOCCO | inactive |
| Cc1[nH]cnc1-c1ccc(Cl)cc1 | inactive |
| CC(C)(C)OC(=O)c1ccc(O)cc1 | inactive |
| COC(=O)c1ccccc1C(=O)c1ccc(OCCN2CCCCC2)cc1 | inactive |
| C[C@@H]1O[C@@H](O[C@@H]2[C@@H](O)[C@H](OCCc3ccc(O)c(O)c3)O[C@H](CO[C@@H]3O[C@H](CO)[C@@H](O)[C@H](O)[C@H]3O)[C@H]2OC(=O)/C=C/c2ccc(O)c(O)c2)[C@H](O)[C@H](O)[C@H]1O | inactive |
| CC(CO)c1ccccc1 (stereo not given) | inactive |
| CO[C@@H]1[C@@H](OC(N)=O)[C@@H](O)[C@H](Oc2ccc3c(O)c(NC(=O)c4ccc(O)c(CC=C(C)C)c4)c(=O)oc3c2C)OC1(C)C | inactive |
| COc1cc(NS(=O)(=O)c2ccc(N)cc2)nc(OC)n1 | inactive |
| Cc1cc(NC(=O)C2=C(O)c3ccccc3S(=O)(=O)N2C)no1 | inactive |
| COc1ccc2nc(SCc3ncc(C)c(OC)c3C)[nH]c2c1 | inactive |
| C=CCCCCCCCCCCCC | inactive |
| CC1=CCC(C(C)C)=CC1 | inactive |
| CC(=O)/C=C/C1C(C)=CCC(C)C1(C)C (stereo not given) | inactive |
| CCCCCCCCCCCCCC | inactive |
| CCCCCCOc1ccccc1C(N)=O | inactive |
| CC(C)CCCC(C)(C)O | inactive |
| CCCC/C=C\CCCCCCCCCC=O | inactive |
| N[C@@H](COP(=O)(O)O)C(=O)O | inactive |
| COc1ccc(C2CNC(=O)C2)cc1OC1CCCC1 (stereo not given) | inactive |
